Data reported in PubChem BioAssay (EPA / NIEHS).
“And” between values parts separate entries of the source, which are not always exact repeats. Equal values may be shown once. Results filed as inconclusive are left out. The source made the active and inactive calls. Rule for the calls, unless noted: active = hit-call score of the fitted dose curve at least 0.9, where 1 is the maximum; inactive = score below 0.9.

Legend:
[1] = target: human RAR-related Orphan Receptor gamma (RORg), RORC (gene 6097) (UniProt P51449); assay: ATG_RORg_TRANS: Attagene TRANS-FACTORIAL HepG2 Assay for human RAR-related Orphan Receptor gamma (RORg) (AID 2283011; active = hit-call score of the fitted dose curve at least 0.9, where 1 is the maximum;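 for AC50: potency for induction of reporter transcripts above DMSO so activators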)
How it was run: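 Activity is scored as increase in GAL4-UAS reporter mRNA over DMSO, detected by fluorescent RT-PCR and capillary electrophoresis in HepG2 cells transiently expressing a RORg-Gal4 chimera, 24 h after dosing.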

[2] = target: Retinoic acid receptor RXR-alpha (Homo sapiens) (UniProt P19793); assay: ATG_RXRa_TRANS: Attagene TRANS-FACTORIAL HepG2 Assay for human Retinoid X Receptor alpha (RXRa) (AID 2283012; active = hit-call score of the fitted dose curve at least 0.9, where 1 is the maximum)
How it was run: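 Chimeric NR-GAL4 trans-activation in HepG2, 24 h treatment; reporter transcripts quantified by fluorescence on capillary electrophoresis, analysed for upward change from DMSO.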

[3] = target: human Retinoid X Receptor beta (RXRb), RXRB (gene 6257) (UniProt P28702); assay: ATG_RXRb_TRANS: Attagene TRANS-FACTORIAL HepG2 Assay for human Retinoid X Receptor beta (RXRb) (AID 2283013; active = hit-call score of the fitted dose curve at least 0.9, where 1 is the maximum)
How it was run: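 After a 24 h incubation with test chemical, transfected HepG2 cells carrying NR-Gal4 fusions and GAL4-UAS reporter transcription units yield RNA whose reporter cDNA is FAM-labelled, HpaI-cut and sized by capillary electrophoresis; increases over DMSO are scored.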

[4] = target: human Thyroid Receptor alpha (THRa1), THRA (gene 7067) (UniProt P10827); assay: ATG_THRa1_TRANS: Attagene TRANS-FACTORIAL HepG2 Assay for human Thyroid Receptor alpha (THRa1) (AID 2283014; active = hit-call score of the fitted dose curve at least 0.9, where 1 is the maximum)
How it was run: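 First, HepG2 cells receive multiple GAL4-UAS reporter units and the chimeric receptor. They are then dosed for 24 h, after which RNA is reverse-transcribed, amplified, labelled, HpaI-cut and sized by capillary electrophoresis; gain relative to DMSO is scored.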

[5] = read-out: E-selectin (Homo sapiens) (UniProt P16581); assay: BSK_3C_Eselectin: BioMAP Diversity Plus: 3C Assay for Eselectin Biomarker Activity (AID 2283015); settings: primary human endothelial cells (HUVEC); actives raise or lower the signal
How it was run: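 Human vascular endothelium from umbilical vein is exposed to test chemicals for 24 h. E-selectin levels are read by ELISA and compared with DMSO controls.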

[6] = read-out: Interleukin-1 alpha (IL1a), IL1A (gene 3552); assay: BSK_BE3C_IL1a: BioMAP Diversity Plus: BE3C Assay for Interleukin-1 alpha (IL1a) Biomarker Activity (AID 2283016); settings: primary human bronchial epithelial cells; actives raise or lower the signal
How it was run: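 Measured in human lung primary bronchial epithelial cells: IL-1a by ELISA at 24 h after dosing, with bidirectional fitting against DMSO.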

[7] = read-out: Monocyte Chemoattractant Protein-1 (MCP1), CCL2 (gene 6347); assay: BSK_3C_MCP1: BioMAP Diversity Plus: 3C Assay for Monocyte Chemoattractant Protein-1 (MCP1) Biomarker Activity (AID 2283017); settings: primary human endothelial cells (HUVEC); actives raise or lower the signal
How it was run: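 Endothelial cells from human umbilical vein are dosed with chemical, cultured 24 h, then assayed for MCP-1 by ELISA; both increases and decreases are modelled against DMSO controls.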

[8] = read-out: Monocyte Chemoattractant Protein-1 (MCP1), CCL2 (gene 6347); assay: BSK_4H_MCP1: BioMAP Diversity Plus: 4H Assay for Monocyte Chemoattractant Protein-1 (MCP1) Biomarker Activity (AID 2283018); settings: primary human endothelial cells (HUVEC); actives raise or lower the signal
How it was run: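 Primary human umbilical vein endothelium is exposed to chemical for 24 h before MCP-1 is assayed by ELISA. Concentration-response fitted bidirectionally relative to DMSO.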

[9] = read-out: Human Leukocyte Antigen - DR isotype (HLADR), HLA-DRA (gene 3122); assay: BSK_3C_HLADR: BioMAP Diversity Plus: 3C Assay for Human Leukocyte Antigen - DR isotype (HLADR) Biomarker Activity (AID 2283019); settings: primary human endothelial cells (HUVEC); actives raise or lower the signal
How it was run: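 Endothelial cells from human umbilical vein are treated with test chemical; after 24 h, HLA-DR levels are measured by ELISA. Data are fitted in both directions using DMSO as the baseline.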

[10] = read-out: Interleukin-8 (IL8), CXCL8 (gene 3576); assay: BSK_3C_IL8: BioMAP Diversity Plus: 3C Assay for Interleukin-8 (IL8) Biomarker Activity (AID 2283020); settings: primary human endothelial cells (HUVEC); actives raise or lower the signal
How it was run: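 Using DMSO-treated wells as the baseline, bidirectional curve fitting was applied to ELISA-measured IL-8 from human umbilical vein endothelial cultures sampled 24 h after compound addition.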

[11] = read-out: Monokine induced gamma interferon (MIG), CXCL9 (gene 4283); assay: BSK_3C_MIG: BioMAP Diversity Plus: 3C Assay for Monokine induced gamma interferon (MIG) Biomarker Activity (AID 2283021); settings: primary human endothelial cells (HUVEC); actives raise or lower the signal;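 for AC50: MIG protein level measured by immunoassay in the treated endothelial cultures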
How it was run: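 ELISA-measured MIG in dosed HUVEC 3C cultures at 24 h, analysed by bidirectional fitting with DMSO defining baseline activity.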

[12] = target: human Vitamin D Receptor (VDR), VDR (gene 7421) (UniProt P11473); assay: ATG_VDR_TRANS: Attagene TRANS-FACTORIAL HepG2 Assay for human Vitamin D Receptor (VDR) (AID 2283022; active = hit-call score of the fitted dose curve at least 0.9, where 1 is the maximum)
How it was run: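 Fluorescence of labelled reporter cDNA fragments, resolved by capillary electrophoresis, gives mRNA induction after 24 h treatment of HepG2 cells carrying transfected Gal4-fusion reporter units. Activity is fitted in the positive direction with DMSO as baseline.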

[13] = BSK_3C_SRB: Viability Assessment in the BioMAP Diversity Plus: 3C Assay (AID 2283023); settings: primary human endothelial cells (HUVEC);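 note: cells read 24 h after compound dosing; fitted both ways against DMSO so a hit may be signal rise or drop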
How it was run: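 Cells were dosed with chemical, cultured 24 h, fixed with 10% TCA, stained with 0.1% SRB and read at 560 nm. Human umbilical vein endothelium was used; DMSO served as negative control and baseline.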

[14] = read-out: Matrix Metallopeptidase 1 (MMP1), MMP1 (gene 4312); assay: BSK_BE3C_MMP1: BioMAP Diversity Plus: BE3C Assay for Matrix Metallopeptidase 1 (MMP1) Biomarker Activity (AID 2283024); settings: primary human bronchial epithelial cells; actives raise or lower the signal
How it was run: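 In this multiplexed primary-cell system, human bronchial epithelium received chemicals for 24 h before an ELISA for MMP1. Values reflect bidirectional fits normalised to the DMSO baseline.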

[15] = BSK_3C_Vis: BioMAP Diversity Plus: 3C Assay for Morphology Visualization (AID 2283025); settings: primary human endothelial cells (HUVEC);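 note: fitted both ways so gain or loss versus DMSO counts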;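 for AC50: light microscopy image of cell morphology used as background control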
How it was run: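 Light-microscopy morphology readout, 24 h exposure, human primary umbilical vein endothelium; analysed relative to DMSO with bidirectional fitting.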

[16] = read-out: Pselectin, SELP (gene 6403); assay: BSK_4H_Pselectin: BioMAP Diversity Plus: 4H Assay for Pselectin Biomarker Activity (AID 2283026); settings: primary human endothelial cells (HUVEC); actives raise or lower the signal
How it was run: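 Bidirectional fits against DMSO gave the endpoint. Cells: primary human umbilical vein endothelium, chemical-treated for 24 h before ELISA detection of P-selectin.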

[17] = BSK_4H_SRB: Viability Assessment in the BioMAP Diversity Plus: 4H Assay (AID 2283027); settings: primary human endothelial cells (HUVEC);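 note: cells exposed to compound for 24 h before staining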;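 for AC50: curves fitted both ways versus DMSO so AC50 may be loss or gain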
How it was run: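 HUVEC, 24 h post-dose; 10% TCA fix, 0.1% SRB stain, A560 nm. Total protein = overt cytotoxicity, parallel to biomarker read. Bidirectional fit vs DMSO baseline.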

[18] = BSK_BE3C_SRB: Viability Assessment in the BioMAP Diversity Plus: BE3C Assay (AID 2283028); settings: primary human bronchial epithelial cells;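 for AC50: fitted both ways so AC50 may mark signal gain or loss versus DMSO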
How it was run: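 Overt cytotoxicity was assessed as total protein in confluent human primary bronchial epithelial cultures 24 h after chemical addition, using 0.1% sulforhodamine B staining read at 560 nm.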

[19] = read-out: Thrombomodulin, THBD (gene 7056); assay: BSK_3C_Thrombomodulin: BioMAP Diversity Plus: 3C Assay for Thrombomodulin Biomarker Activity (AID 2283029); settings: primary human endothelial cells (HUVEC); actives raise or lower the signal
How it was run: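 In a multiplexed primary-cell system, human umbilical vein endothelium received chemical and was assayed 24 h later for thrombomodulin by ELISA. Parallel cultures were SRB-stained (0.1% SRB after 10% TCA fixation, read at 560 nm) to flag cytotoxicity.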

Measured: AC50

Chain of human RAR-related Orphan Receptor gamma (RORg), RORC (gene 6097) (P51449 whole entry, looked up, the tested form may be a part): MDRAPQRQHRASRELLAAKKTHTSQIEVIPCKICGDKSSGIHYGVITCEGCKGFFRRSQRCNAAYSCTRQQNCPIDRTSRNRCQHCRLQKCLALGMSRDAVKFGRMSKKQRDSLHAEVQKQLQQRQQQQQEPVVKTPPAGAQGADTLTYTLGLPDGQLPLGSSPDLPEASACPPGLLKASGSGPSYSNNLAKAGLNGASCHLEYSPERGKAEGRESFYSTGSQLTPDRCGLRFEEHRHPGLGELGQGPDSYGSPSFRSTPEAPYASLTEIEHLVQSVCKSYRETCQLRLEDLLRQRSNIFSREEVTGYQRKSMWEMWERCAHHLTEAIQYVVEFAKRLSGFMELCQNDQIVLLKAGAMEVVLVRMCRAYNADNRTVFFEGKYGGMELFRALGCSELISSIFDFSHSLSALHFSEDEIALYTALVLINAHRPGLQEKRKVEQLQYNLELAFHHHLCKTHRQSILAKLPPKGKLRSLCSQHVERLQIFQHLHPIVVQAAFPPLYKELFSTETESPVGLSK
Chain of human Thyroid Receptor alpha (THRa1), THRA (gene 7067) (P10827 whole entry, looked up, the tested form may be a part): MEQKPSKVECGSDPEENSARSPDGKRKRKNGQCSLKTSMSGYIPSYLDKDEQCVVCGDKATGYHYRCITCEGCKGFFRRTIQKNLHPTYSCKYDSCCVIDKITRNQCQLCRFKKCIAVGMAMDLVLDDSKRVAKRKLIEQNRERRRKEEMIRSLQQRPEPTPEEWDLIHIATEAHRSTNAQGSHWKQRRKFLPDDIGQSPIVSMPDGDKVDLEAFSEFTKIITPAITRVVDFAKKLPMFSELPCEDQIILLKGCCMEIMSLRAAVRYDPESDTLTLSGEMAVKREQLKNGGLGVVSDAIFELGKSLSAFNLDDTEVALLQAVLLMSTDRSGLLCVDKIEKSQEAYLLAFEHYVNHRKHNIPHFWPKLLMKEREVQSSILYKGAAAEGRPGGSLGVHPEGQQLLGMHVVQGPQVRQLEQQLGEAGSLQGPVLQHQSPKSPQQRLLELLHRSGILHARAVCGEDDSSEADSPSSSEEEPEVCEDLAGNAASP
Chain of human Retinoid X Receptor beta (RXRb), RXRB (gene 6257) (P28702 whole entry, looked up, the tested form may be a part): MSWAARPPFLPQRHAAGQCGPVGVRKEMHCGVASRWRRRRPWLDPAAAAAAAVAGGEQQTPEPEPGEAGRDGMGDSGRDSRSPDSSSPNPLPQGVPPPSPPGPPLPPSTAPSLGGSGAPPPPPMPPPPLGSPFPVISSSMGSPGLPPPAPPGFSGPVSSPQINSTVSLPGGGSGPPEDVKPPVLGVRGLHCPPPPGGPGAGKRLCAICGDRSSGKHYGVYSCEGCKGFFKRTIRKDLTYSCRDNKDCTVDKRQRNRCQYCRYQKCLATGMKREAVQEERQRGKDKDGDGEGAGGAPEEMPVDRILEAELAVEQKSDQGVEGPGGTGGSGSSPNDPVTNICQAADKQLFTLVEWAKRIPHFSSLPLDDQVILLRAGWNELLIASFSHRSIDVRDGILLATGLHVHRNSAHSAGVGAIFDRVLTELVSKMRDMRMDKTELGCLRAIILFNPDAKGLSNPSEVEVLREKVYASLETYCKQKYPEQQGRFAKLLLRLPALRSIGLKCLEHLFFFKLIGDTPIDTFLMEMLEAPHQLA
Chain of E-selectin (Homo sapiens) (P16581 whole entry, looked up): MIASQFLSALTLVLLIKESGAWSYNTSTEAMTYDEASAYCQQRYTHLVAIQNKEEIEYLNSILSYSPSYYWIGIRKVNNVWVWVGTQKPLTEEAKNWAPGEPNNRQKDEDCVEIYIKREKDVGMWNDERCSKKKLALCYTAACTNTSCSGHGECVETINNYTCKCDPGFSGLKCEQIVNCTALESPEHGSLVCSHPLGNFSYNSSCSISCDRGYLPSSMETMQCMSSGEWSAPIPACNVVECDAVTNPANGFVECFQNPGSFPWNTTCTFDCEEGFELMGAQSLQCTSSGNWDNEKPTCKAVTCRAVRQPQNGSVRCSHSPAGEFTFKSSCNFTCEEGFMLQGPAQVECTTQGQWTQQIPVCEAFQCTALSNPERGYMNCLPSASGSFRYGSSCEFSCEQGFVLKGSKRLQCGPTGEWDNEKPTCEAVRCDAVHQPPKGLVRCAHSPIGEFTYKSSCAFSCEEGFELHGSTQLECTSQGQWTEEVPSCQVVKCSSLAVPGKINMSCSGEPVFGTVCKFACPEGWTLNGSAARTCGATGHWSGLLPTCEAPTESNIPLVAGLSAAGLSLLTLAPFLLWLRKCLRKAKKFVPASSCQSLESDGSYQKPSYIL
Chain of Retinoic acid receptor RXR-alpha (Homo sapiens) (P19793 whole entry, looked up, the tested form may be a part): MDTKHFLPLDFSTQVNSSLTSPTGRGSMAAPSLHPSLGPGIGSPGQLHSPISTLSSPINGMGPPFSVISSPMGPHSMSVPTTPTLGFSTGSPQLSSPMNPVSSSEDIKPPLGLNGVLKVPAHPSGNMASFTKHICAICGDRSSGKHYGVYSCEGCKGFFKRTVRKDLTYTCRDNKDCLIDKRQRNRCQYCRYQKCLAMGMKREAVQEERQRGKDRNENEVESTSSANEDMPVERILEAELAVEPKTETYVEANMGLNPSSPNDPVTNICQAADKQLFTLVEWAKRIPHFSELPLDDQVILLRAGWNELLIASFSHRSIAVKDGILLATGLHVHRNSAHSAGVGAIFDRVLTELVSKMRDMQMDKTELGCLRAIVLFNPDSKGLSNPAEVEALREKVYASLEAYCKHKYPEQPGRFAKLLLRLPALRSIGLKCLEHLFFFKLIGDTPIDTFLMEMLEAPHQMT
Chain of human Vitamin D Receptor (VDR), VDR (gene 7421) (P11473 whole entry, looked up, the tested form may be a part): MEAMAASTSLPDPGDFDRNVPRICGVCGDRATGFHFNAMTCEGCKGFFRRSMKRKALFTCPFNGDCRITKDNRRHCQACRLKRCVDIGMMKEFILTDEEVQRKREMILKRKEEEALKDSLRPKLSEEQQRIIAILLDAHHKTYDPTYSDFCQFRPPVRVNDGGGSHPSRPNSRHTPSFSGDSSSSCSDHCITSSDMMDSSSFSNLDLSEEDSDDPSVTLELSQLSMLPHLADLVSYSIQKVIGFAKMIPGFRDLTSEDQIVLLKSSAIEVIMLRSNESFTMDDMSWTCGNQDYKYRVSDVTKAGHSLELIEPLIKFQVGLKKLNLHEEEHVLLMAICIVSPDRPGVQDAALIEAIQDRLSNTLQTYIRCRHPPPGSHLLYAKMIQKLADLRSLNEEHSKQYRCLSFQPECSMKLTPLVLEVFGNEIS

Cc1ncc([C@@H](CCCCCCc2ccc3c(n2)NCCC3)CC(=O)O)cn1
active: [10] 1.02 µM
inactive: all other assays above

S=P(N1CC1)(N1CC1)N1CC1
inactive: all assays above

O=c1[nH]cnc2c1ncn2[C@H]1CC[C@@H](CO)O1
not listed: [3] | [12]
inactive: all other assays above

OCc1ccccc1
active: [3] 1.09 µM
not listed: [2] | [9] | [12]
inactive: all other assays above

CC(C)C(=O)Nc1ccc([N+](=O)[O-])c(C(F)(F)F)c1
active: [3] 13.3 µM | [4] 100 µM | [9] 34.1 µM
not listed: [1] | [12]
inactive: all other assays above

CCCCOC(=O)c1ccccc1
not listed: [1] | [4] | [9] | [12]
inactive: all other assays above

FC(F)=C(F)C(F)(F)C(F)(F)C(F)(F)C(F)(F)C(F)(F)C(F)(F)F
not listed: [15]
inactive: all other assays above

CCCCCCCC1CCC(=O)O1 (configuration not stated)
not listed: [2] | [4] | [9] | [12]
inactive: all other assays above

OC(O)(C(F)C(O)(O)C(F)(F)F)C(F)(F)F
active: [1] 220 µM and 106 µM
not listed: [4] | [9] | [15]
inactive: all other assays above

Cn1c(=O)c2[nH]cnc2n(C)c1=O
not listed: [3] | [4] | [9] | [12]
inactive: all other assays above

NC(=O)NN=Cc1ccc([N+](=O)[O-])o1
not listed: [2] | [3] | [4]
inactive: all other assays above

C=CCc1cc(S(=O)(=O)c2ccc(O)c(CC=C)c2)ccc1O
inactive: [4] | [8] | [12] | [19]
active: [5] 20 µM | [6] 21.1 µM | [7] 14.4 µM | [9] 16.3 µM | [10] 12.4 µM | [11] 34.8 µM | [13] 23.8 µM | [14] 30.5 µM | [15] 37.5 µM | [16] 33.8 µM | [17] 20 µM | [18] 15.8 µM

c1ccc2cc3ccccc3cc2c1
not listed: [1] | [2] | [3]
inactive: all other assays above

OCCOCCOCCO
not listed: [1] | [2] | [4] | [10]
inactive: all other assays above

O=C(O)c1cccc(C[C@@H]2COc3ccc(OCc4nc5cc(F)ccc5s4)cc3[C@@H]2O)c1
not listed: [1] | [2] | [4] | [9] | [12]
inactive: all other assays above

CCCCN1C(=O)[C@@H]([C@H](O)C2CCCCC2)NC(=O)C12CCN(Cc1ccc(Oc3ccc(C(=O)O)cc3)cc1)CC2
active: [7] 14.9 µM | [13] 27.3 µM | [15] 39 µM | [17] 23.6 µM
not listed: [1] | [2] | [3] | [4] | [9] | [12]
inactive: all other assays above
